Laboratory results: PubChem BioAssay AID590 (National Center for Advancing Translational Sciences (NCATS), 2007)
Screen size: about 59,000 compounds; about 6,500 (11%) were called active. Another 15% or so got no clear call; they are omitted. This is one part of a sample in which actives are shown more often than they occur. Rule as the data show it: active = max dye-equivalent concentration above about 10 nM; inconclusive = mostly about 1.1 nM to 9.6 nM; inactive = weaker than that. Where a structure was tested more than once in an assay, its records may differ in their call.

Assay: qHTS Assay for Spectroscopic Profiling in A350 Spectral Region
Settings: Compound autofluorescence, 340/450 nm, Alexa 350 dye-equivalents; stronger effect = higher value

Max dye-equivalent concentration, inactive:
CN(CCC#N)c1ncnc2scc(-c3ccccc3)c12, c1ccc(CCn2nnnc2CN2CCN(C3CCCC3)CC2)cc1, Cn1c(=O)c2c(nc(SCC(=O)Nc3ccccc3N3CCCCC3)n2C)n(C)c1=O, Cc1ccc(C)c(NS(=O)(=O)c2cc(Br)cnc2N)c1, COc1ccc(C2C(C(=O)Nc3ccccc3OC)=C(C)Nc3nnnn32)c(OC)c1 (centres undefined), CS(=O)(=O)N1CCC2(CC1)CN(Cc1ccccc1)C2, O=C(O)CN(Cc1ccco1)S(=O)(=O)c1ccc(F)cc1, O=C(COc1cccc(-n2cnnn2)c1)NCCC1=CCCCC1, O=C(CSc1nnc(-c2cccs2)n1-c1ccccc1)N1CCN(C(=O)c2ccco2)CC1, CCN(CC)S(=O)(=O)c1ccc2[nH]cc(C(=O)NCCc3ccccc3)c(=O)c2c1, Cc1ccc(C(=O)COc2cccc(NC(=O)c3ccco3)c2)cc1, CC(=O)NC(Cc1ccc(F)cc1)C(=O)O (centres undefined), c1ccc(CNc2ncncc2-c2cccnc2)cc1, N#CC1=C(N)Oc2n[nH]c(CSc3ccccc3)c2C12C(=O)Nc1ccccc12 (centres undefined), O=C(CCCn1c(=O)oc2ccccc21)Nc1cccnc1, COc1ccc(C(=O)N/N=C2/C(=O)c3c(C)cc(C)cc3CC2(C)C)cc1, COC(=O)c1cc(S(=O)(=O)NC2CCN(Cc3ccccc3)CC2)cn1C, O=S(=O)(O)c1nc2ccccc2n1Cc1ccc(Cl)cc1Cl, COCCOC(=O)C1=C(C)NC(=O)CC1c1cc2c(cc1Br)OCO2 (centres undefined), CCOC(=O)CCCNC(=O)CN1C(=O)NC(CCc2ccccc2)C1=O (centres undefined), O=C1CN(C(=O)COC(=O)C2CC(=O)N(Cc3ccco3)C2)c2ccccc2N1 (centres undefined), Oc1ccccc1CNCc1ccccc1O, CC(=O)C1C(c2cccc(Oc3ccccc3)c2)NC(=O)NC1(O)C(F)(F)F (centres undefined), CN(C(=O)COc1ccccc1)c1nnc(-c2ccncc2)s1, CCOC(=O)N1CCN(C(=O)CNC(=O)Cc2ccc(Cl)cc2)CC1, CCOC(=O)C1CCCCN1Cc1ccc(OC)c(OC)c1OC (centres undefined), COc1ccc(NC(=O)CN(C)S(=O)(=O)c2ccccc2)cc1OC, CCCN1CCN(CCCNC(=O)CN2C(=O)COc3ccccc32)CC1, COc1cccc(N(C(=O)c2ccn[nH]2)C2(C(=O)Nc3c(C)cccc3C)CCCCC2)c1, COc1ccccc1NC(=O)CSc1nc2sc(C)c(C)c2c(=O)n1Cc1ccco1, CC(C)c1nc(-c2ccccn2)no1, Cn1cc(-c2nc3cnc(N4CCNCC4)nc3n(CCC#N)c2=O)c2ccccc21, Cc1ccc(-c2noc(CN3CCN(Cc4ccccc4)CC3)n2)cc1, Cc1cccc(N)c1SC1CCCCC1O (centres undefined), OC(COc1cccc2ccccc12)CN1CCN(c2ccccn2)CC1 (centres undefined), CN(C)C(=O)/N=N\C(=O)N(C)C, CC(C)c1cc(CN(C)C)c(O)c(C(C)(C)C)c1, O=C(CSc1nnc2scc(-c3ccc(F)cc3)n12)NCc1ccco1, Cn1c(CNc2nc(-c3ccccc3)cs2)nnc1SCC(=O)c1ccccc1, Nc1ccc2c3c(cccc13)C(=O)NC2=O, O=C(O)[C@H](CCc1ccccn1)c1ccccc1, Cn1c(=O)c2c(nc(N3CCCCCC3)n2CC(=O)c2ccc(Br)cc2)n(C)c1=O, c1ccc(-n2ncc3c(N4CCCC4)ncnc32)cc1, COc1ccc(-c2nn(-c3ccccc3)cc2C(=O)Nc2nc(CC(C)=O)ns2)cc1, N#C/C(=C1\CCCN1)c1nc(-c2ccccc2)cs1, CCn1c(Cc2ccccc2)nnc1SCc1nc2ccccc2c(=O)[nH]1, c1ccc2c(CNn3cnnc3)cccc2c1, O=C1c2ccccc2C(=O)N1CCc1nn[nH]n1, O=C(O)C1CC=C(Cl)CC1C(=O)NCc1ccccc1 (centres undefined), Cc1ccc(S(=O)(=O)NCc2nc3ccccc3c(=O)n2N)cc1, CC(Sc1nc2ccccc2c(=O)n1Cc1ccco1)C(=O)c1ccccc1 (centres undefined), COc1ccc(Cl)cc1S(=O)(=O)Nc1cccc(C(=O)O)c1, CN(C(=O)COc1nnc(-c2cccs2)c(-c2cccs2)n1)c1ccccc1, COC(=O)c1cn(CC(=O)NCc2cccs2)c2ccccc12, Cc1ccccc1NC(=O)c1ccccc1, C[C@@H]1CC[C@H]2[C@H](C)[C@H]3[C@H](C[C@H]4[C@@H]5CC=C6C[C@@H](O)CC[C@@]6(C)[C@@H]5C[C@@H](O)[C@]34C)N2C1, NC(=O)CSc1oc(-c2cccs2)nc1S(=O)(=O)c1ccccc1, COc1ccc(CC(=O)Nc2ccc3c(c2)CCC3)cc1S(=O)(=O)N1CCOCC1, COc1ccc(C(=O)NC(=O)CSc2nnc(-c3ccco3)n2-c2ccccc2)cc1, COC(=O)c1sc(=S)n(-c2ccccc2)c1N, C=CCn1c(SCc2nnc(-c3ccccc3)o2)nnc1C(O)c1ccccc1 (centres undefined), COc1ccc(CCNC(=O)CSc2nc(C)nc3c2oc2ccccc23)cc1OC, Cc1cccc(C)c1NC(=O)CCCSc1nnc(-c2ccco2)n1-c1ccccc1, CCOC(=O)CSc1nc2c(sc(=S)n2CCc2ccccc2)c(=O)n1Cc1ccco1, O=C(Nc1cccc(F)c1)N1CC2(CCN(C(=O)c3cnccn3)CC2)C1, O=C(NC1CC2CCCC(C1)N2C(=O)N1CCCCC1)C1CCCCC1 (centres undefined), O=C(c1csnn1)N1CCC2(CC1)CN(c1ncccn1)C2, O=C(CSc1nnc(-c2ccccn2)n1-c1ccccc1)Nc1ccc2c(c1)OCO2, CNC(=O)CSc1nnnn1-c1ccc(C)cc1C, COc1c(C(=O)N2CCCC2)ccc2ccccc12, O=C(OCc1nnc(-c2ccccc2)o1)c1ccc2c(c1)C(=O)N(CCc1ccccc1)C2=O, COc1ccc2[nH]cc(CCNc3ncnc4ccc(-c5ccc(C(=O)N(C)C)cc5)cc34)c2c1, CCOc1ccccc1N=C1NC(=O)CS1, Cc1ccc(NC(=O)c2nc[nH]c2C(=O)N2CCCCC2)c(C(=O)c2ccccc2)c1, O=S1(=O)CC(NCc2ccccc2)C(Nc2ccc(Cl)cc2)C1 (centres undefined), CCCS(=O)(=O)N1CCC(C(=O)NCCc2ccc(OC)c(OC)c2)CC1, c1cnc(NC2C3CC4CC(C3)CC2C4)nc1 (centres undefined), COc1cccc(C2/C(=C(/O)c3ccncc3)C(=O)C(=O)N2CCCN(C)C)c1 (centres undefined), COc1ccc(CCN(Cc2cc3cccc(C)c3[nH]c2=O)C(=O)N2CCCC2)cc1OC, CC(C(=O)Nc1ccccc1-c1ccccc1)N1CCOCC1 (centres undefined), CC(C)CSC[C@@H]1O[C@H](n2cnc3c(N)nccc32)[C@H](O)[C@@H]1O, O=S(=O)(NCc1ccccc1Cl)c1cnc[nH]1, Oc1ccc2nc(Cc3ccccc3)[nH]c2c1, Cc1ccc(NC(=O)CN2CCC3(O)CCCCC3C2c2ccc3c(c2)OCO3)c(C)c1 (centres undefined), CC1CCN(Cc2nc3c(c(=O)n(C)c(=O)n3C)n2CCc2ccccc2)CC1, CC1Cc2ccccc2N1C(=O)Cn1cnc2ccccc2c1=O (centres undefined), CCC(=O)c1ccc(OCC(O)CN2CC(C)OC(C)C2)cc1 (centres undefined), CCCC(=O)Nc1cccc(-c2cn3ccsc3n2)c1, CCOC(=O)N1CCN(C(=O)CN(C2CCCCC2)S(C)(=O)=O)CC1

Max dye-equivalent concentration, active:
O=c1oc2c(CN3CCCCC3)c(O)ccc2c2c1CCCCC2 13000 nM, Cc1ccc(S(=O)(=O)C(C#N)c2nc3ccccc3nc2N2CCCC2)cc1C (centres undefined) 190 nM, CCn1nc(NC(=O)c2ccco2)c2cc3ccc(C)cc3nc21 86 nM, CCN1CCCC1CNc1ncnc2c1[nH]c1ccc(F)cc12 (centres undefined) 14 nM, Fc1ccc2nc(-c3ccccc3)nc(SCc3nnc(-c4ccccc4)o3)c2c1 38 nM, Cc1cc(C)c(C#N)c(SCc2ccccc2C(=O)O)n1 13 nM, CC(=O)Oc1ccc2c(C)c(CC(C)O)c(=O)oc2c1 (centres undefined) 21000 nM, O=C1c2cccc3cccc(c23)N1CN1CCN(c2ccccn2)CC1 16 nM, CCOC(=O)c1[nH]c2ccc(OC)cc2c1NC(=O)CCN1CCN(Cc2ccccc2)CC1 64 nM, O=C(O)Cc1ccc(-c2ccccc2)cc1 47 nM, COc1ncc2nc(-c3ccc(Cl)cc3)c(=O)n(C)c2n1 34 nM, CCOc1ccc(-c2nnc3ccc(SC)nn23)cc1 12 nM, CCCN(CCC)CCNC(=O)c1cc2c(C)nc3ccccc3c2o1 18 nM, COc1ccc(NS(=O)(=O)c2ccc(NC(=O)C(C)(C(F)(F)F)C(F)(F)F)cc2)nn1 23 nM, CCOc1ccc2[nH]c(=O)c(CN(Cc3nnnn3Cc3ccccc3)CC3CCCO3)cc2c1 (centres undefined) 150 nM, Cn1c(=O)n(C)c2cc(CNc3ccc(N4CCOCC4)c(C(=O)O)c3)ccc21 22 nM, N#C/C=C1\Sc2ccccc2C(=O)N1CC(=O)N1CCN(S(=O)(=O)c2ccccc2)CC1 15 nM, Cn1c(=O)c2[nH]c(NCC3CCCO3)nc2n(-c2ccccc2)c1=O (centres undefined) 11 nM, Cc1cc(C)c2c(n1)nn1c(N3CCN(c4cccc(Cl)c4)CC3)cc(C)nc21 110 nM

outcome, inactive:
O=C(O)Cc1ccc(-c2ccccc2)cc1
